Assay outcomes (PubChem)
TDP1 cell CPT – qHTS for Inhibitors of human tyrosyl-DNA phosphodiesterase 1 (TDP1): qHTS in cells in presence of CPT; 420,000 tested, 12% active; Potency, µM (titrated, usually from 46.2 µM), hits mostly inhibitors; chicken DT40 Tdp1-/-;hTDP1 cells + 20 nM CPT, ATP luminescence, 48 h; also: nearly all actives have a fitted effect of over 55% in size
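Chicken DT40 Tdp1-/- cells complemented with human TDP1, 400 cells/well, exposed to compounds plus 20 nM camptothecin for at least 48 h at 37 C; viability read as ATP content by CellTiter-Glo luminescence.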
DT40 TDP1 no CPT – qHTS for Inhibitors of human tyrosyl-DNA phosphodiesterase 1 (TDP1): qHTS in cells in absence of CPT; DT40 Tdp1-/- hTDP1 cells, no CPT, ATP luminescence, 48 h; Potency, µM (highest dose often 46.2 µM), hits mostly inhibitors; 420,000 tested, 15% active; AID 686978, 2013; also: nearly all actives have a fitted effect of over 55% in size
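Cells were dispensed at 400 per well, compounds added by pin tool, plates incubated ≥48 hr at 37 °C, then CellTiter-Glo added for 30 min at room temperature before luminescence reading. Line: DT40 Tdp1-/- complemented with hTDP1; camptothecin omitted.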
TGFb inhibitor – qHTS for Inhibitors of TGF-b. HepG2 CAGA-GFP TGF-b/SMAD3 reporter, GFP fluorescence, 18 h; TGF-beta stimulated, 500 pg/mL final. Potency, µM (highest dose often 46.1 µM), hits mostly inhibitors. 410,000 tested, 1.2% active; also: nearly all actives have a fitted effect of over 65% in size
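Read-out: total well GFP (ex488/em500-530) summed from mean per-cell fluorescence. Cells: HEPG2 CAGA-GFP, 1% FBS DMEM, 18 h at 37 degrees C with 500 pg/mL final TGF-beta. Unstimulated wells served as the full-inhibition control; stimulated DMSO wells = 0%.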
HepG2 tox – qHTS for Inhibitors of TGF-b: Cytotox Counterscreen; HepG2 CAGA-GFP viability, ATP luminescence, 18 h; Potency, µM (doses to about 46.1 µM), actives largely listed as cytotoxic; 410,000 tested, 0.76% active
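CellTiter-Glo luminescence gave cytotoxicity after 18 hours at 37 degrees C. The cells were HepG2 CAGA-GFP in 1% FBS DMEM, stimulated with 500 pg/mL TGF-beta after compound addition. %Activity was normalised to no-cell wells (complete cell-killing) and DMSO (no toxicity), and curves were fitted and classified.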
IL1B secr inh – qHTS for Inhibitors of Inflammasome Signaling: IL-1-beta AlphaLISA Primary Screen. 360,000 tested, 4.7% active. THP-1 LPS/ATP IL-1B secretion, AlphaLISA, 16 h; active compounds read low. activity change, % at 57.5 µM; in the data active = activity change below about -50%; inconclusive = mostly about -30% to -49%
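Secreted IL-1B measured by AlphaLISA bead assay after 16 h compound exposure of THP-1 cells; compounds (final up to 57.5 uM) added 1 h before LPS (250 ng/mL) and ATP (1.25 mM) stimulation; lower signal means less secretion.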
TDP1 inh – qHTS Assay for Inhibitors of Tyrosyl-DNA Phosphodiesterase (TDP1) | Potency, µM (highest dose often 130 µM), usual class: inhibitors | 350,000 tested, 0.28% active | AID 485290, 2010 | recombinant TDP1, AlphaScreen DNA substrate cleavage; also: nearly all actives have a fitted effect of over 40% in size
Target sequence (Q9NUW8 whole entry, looked up): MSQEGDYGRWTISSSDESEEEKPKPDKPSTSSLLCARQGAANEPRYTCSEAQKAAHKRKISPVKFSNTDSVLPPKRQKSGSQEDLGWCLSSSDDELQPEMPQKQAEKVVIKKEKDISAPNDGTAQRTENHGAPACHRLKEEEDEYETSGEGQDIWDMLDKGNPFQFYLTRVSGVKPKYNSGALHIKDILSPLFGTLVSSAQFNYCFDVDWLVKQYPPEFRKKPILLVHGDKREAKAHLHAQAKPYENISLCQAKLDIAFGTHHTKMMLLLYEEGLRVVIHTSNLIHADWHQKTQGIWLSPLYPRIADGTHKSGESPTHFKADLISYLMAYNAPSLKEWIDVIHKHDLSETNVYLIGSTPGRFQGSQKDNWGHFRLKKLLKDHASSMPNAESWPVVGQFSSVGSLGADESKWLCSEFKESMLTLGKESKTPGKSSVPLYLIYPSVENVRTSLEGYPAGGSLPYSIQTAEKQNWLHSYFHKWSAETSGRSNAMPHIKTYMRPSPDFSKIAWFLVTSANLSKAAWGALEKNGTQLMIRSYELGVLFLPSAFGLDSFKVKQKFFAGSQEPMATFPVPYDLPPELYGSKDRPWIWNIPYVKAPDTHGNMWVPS
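Signal: AlphaScreen proximity between streptavidin donor and anti-FITC acceptor beads on intact substrate. Reaction: Tdp1 1 nM, substrate 15 nM final, 5 min RT after 15 min compound preincubation.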
Each line names hits and unclear results; the compound was inactive in the other large screens. In the library only some 19% were active in any assay of this set; here they are far more common. Unless noted, calls follow the shape of the dose curve; as a rule, active = well fitted curve in the direction sought with a large enough effect; inconclusive = small, poorly fitted or top-dose-only effect, or another doubt; inactive = no such curve, though single readings can be large; an effect the other way counts as inactive or inconclusive.

CC1(C)C[C@@H]2C[C@@](C)(CN2C(=O)c2ccccc2)C1	TDP1 cell CPT inconclusive, DT40 TDP1 no CPT 15µM
Clc1ccccc1CNCC1CCCO1 (stereo unspecified)	none (no result: TDP1 inh)
CC1=C(c2ccc(C)c(C)c2)S(=O)(=O)N=C1N1CCC(C(=O)Nc2ccc(Cl)cc2)CC1	TDP1 cell CPT 16µM, DT40 TDP1 no CPT 15µM (no result: IL1B secr inh)
CCCCC[C@@H](C)N1C[C@@H](COCc2ccccc2)Oc2cc(N3CCC[C@H]3CO)ccc2S1(=O)=O	TDP1 cell CPT inconclusive, DT40 TDP1 no CPT inconclusive (no result: TGFb inhibitor, HepG2 tox, TDP1 inh)
Cc1ccc(C)c(CSc2ccc3nnc(-c4ccccn4)n3n2)c1	TDP1 cell CPT inconclusive, DT40 TDP1 no CPT inconclusive, TGFb inhibitor inconclusive, IL1B secr inh -70
COc1ccc2c(c1)c1c(c(=O)n(-c3ccccc3C)c(=O)n1CC(=O)N1CCCC1)n2C	TDP1 cell CPT inconclusive, DT40 TDP1 no CPT inconclusive, TGFb inhibitor inconclusive (no result: IL1B secr inh)
COc1cc(/C=C/c2nc(C#N)c(N3CCCCCC3)o2)cc(OC)c1OC	TDP1 cell CPT 14.6µM, DT40 TDP1 no CPT 16.4µM (no result: IL1B secr inh)
Cc1ccc(CN2c3ccccc3-c3nc(SCC(=O)NCCc4ccccc4)ncc3S2(=O)=O)cc1	TDP1 cell CPT inconclusive, DT40 TDP1 no CPT inconclusive (no result: IL1B secr inh)
O=C(NNC(=O)c1ccccc1Br)c1ccncc1	none (no result: TDP1 inh)
C=CN1CCCC1=O	none (no result: TDP1 cell CPT, DT40 TDP1 no CPT, TGFb inhibitor, HepG2 tox, IL1B secr inh)
CCSc1ccc([C@@H]2[C@@H]3C(=O)N(CC)C(=O)[C@@H]3[C@]3(C(=O)OC)CCCCN23)cc1OC	DT40 TDP1 no CPT inconclusive, TGFb inhibitor inconclusive
Cc1ccc(CNC(=O)c2nn(C)c3c2CSc2ccc(C)cc2-3)cc1	TDP1 cell CPT inconclusive, DT40 TDP1 no CPT inconclusive, TGFb inhibitor inconclusive (no result: IL1B secr inh)
COC(=O)c1cccc(C23CC4(C2)[C@H](CN(Cc2cccnc2)[C@@H]4c2ccccc2)C3c2ccc(C(F)(F)F)cc2)c1 (stereo partly specified)	TDP1 cell CPT 16.4µM, DT40 TDP1 no CPT 16.4µM
COc1ccc(C(=O)Nc2cc(OC)cc3cccnc23)cc1	TDP1 cell CPT inconclusive, DT40 TDP1 no CPT inconclusive (no result: TDP1 inh)
O=C(c1cnn2c(C(F)F)cc(-c3ccccc3)nc12)N1CCCCC1c1cccnc1 (stereo unspecified)	TDP1 cell CPT 15µM, DT40 TDP1 no CPT inconclusive
CCN(CC)S(=O)(=O)c1ccc(N2CCCC2)c(NS(=O)(=O)c2ccccc2)c1	TDP1 cell CPT 23µM, DT40 TDP1 no CPT inconclusive
Cc1c(C)n(Cc2ccc(F)cc2)c2ccc(C(=O)N3CCN(c4ccc(Cl)cc4)CC3)cc12	TDP1 cell CPT 18.4µM, DT40 TDP1 no CPT inconclusive (no result: IL1B secr inh)
CC(NC(=O)CN1C(=O)NC2(CCc3ccccc32)C1=O)c1ccc2c(c1)OCCO2 (stereo unspecified)	none
COc1cccc(Nc2nc3ccc(C(=O)c4ccccc4)cc3n3c(C)nnc23)c1	TDP1 cell CPT 11.6µM, DT40 TDP1 no CPT inconclusive (no result: IL1B secr inh)
CC(C)N(C(=O)[C@H]1C[C@H](CC(=O)NCCC2=CCCCC2)C(=O)N2CCc3c([nH]c4cc(-c5ccco5)ccc34)[C@]12C)C(C)C	TDP1 cell CPT inconclusive, DT40 TDP1 no CPT inconclusive, TGFb inhibitor inconclusive, IL1B secr inh -68.7
COc1ccccc1-c1cc(=O)c2c(O)ccc([N+](=O)[O-])c2o1	TDP1 cell CPT 3.7µM, DT40 TDP1 no CPT 5.2µM (no result: TDP1 inh)
CCOC(=O)c1ccc(Nc2nc3ccc(C(=O)c4ccccc4)cc3n3c(C)nnc23)cc1	none (no result: IL1B secr inh)
CCOc1cc(CNCC(O)c2ccccc2)cc(Cl)c1OC (stereo unspecified)	TDP1 cell CPT inconclusive
O=C(CCCCC(=O)Sc1ccccc1)Sc1ccccc1	TDP1 cell CPT inconclusive, DT40 TDP1 no CPT inconclusive, IL1B secr inh -96 (no result: TDP1 inh)
CC12CN(C(=O)c3ccc([N+](=O)[O-])cc3)CC(C)(CN(C(=O)c3ccc([N+](=O)[O-])cc3)C1)C2=O	none
O=C(C[N+]12CN3CN(CN(C3)C1)C2)c1ccc(Cl)cc1	TDP1 cell CPT inconclusive, DT40 TDP1 no CPT inconclusive (no result: IL1B secr inh, TDP1 inh)
O=C(c1cnn2c(C(F)F)cc(-c3ccccc3)nc12)N1CCN2CCCC2C1 (stereo unspecified)	none
Cc1nn(-c2ccccc2)c(C)c1/C=N/NC(=O)c1cc(-c2ccc(Br)s2)[nH]n1	TDP1 cell CPT 2.91µM, DT40 TDP1 no CPT 4.61µM
O=C(Nc1cc(Cl)ccc1O)c1cc2n(n1)C(C(F)(F)F)CC(c1ccc3c(c1)OCO3)N2 (stereo unspecified)	TDP1 cell CPT 23µM, DT40 TDP1 no CPT 16µM, TGFb inhibitor inconclusive, IL1B secr inh -87
O=C(NNC(=O)c1cnccn1)c1ccc(Cl)c(Cl)c1	TDP1 cell CPT 7.3µM, DT40 TDP1 no CPT 3.7µM
Cc1nn(-c2ccccc2)c(Cl)c1/C=N/NC(=O)OC(C)(C)C	TDP1 cell CPT inconclusive, DT40 TDP1 no CPT 16.4µM
COc1ccc(-c2nn(Cc3ccccc3)cc2C(=O)N2CCN(c3ncccn3)CC2)cc1OC	none
Cc1ccc(Cl)c(NC(=O)Nc2csc3c2CCCC3)c1	TDP1 cell CPT inconclusive, DT40 TDP1 no CPT inconclusive (no result: IL1B secr inh)
Cc1nn(-c2ccccc2)c(C)c1/C=N/NC(=O)c1cc(-c2cccs2)[nH]n1	TDP1 cell CPT 0.82µM, DT40 TDP1 no CPT 0.0082µM, TGFb inhibitor inconclusive
COCCN1Cc2cccc(C(=O)Nc3ccc(C)c(F)c3)c2C1=O	TDP1 cell CPT inconclusive, DT40 TDP1 no CPT inconclusive (no result: IL1B secr inh)
COc1ccc(-c2c(-c3cc(OC)cc(OC)c3)n(C)c3ccc(-c4ccc5cc[nH]c5c4)cc23)cc1	TDP1 cell CPT inconclusive, DT40 TDP1 no CPT inconclusive
COc1ccc(NC(=O)C2(C)CCN2Cc2ccccc2Cl)cc1OC (stereo unspecified)	TDP1 cell CPT 9.2µM, DT40 TDP1 no CPT 8.2µM, IL1B secr inh inconclusive (no result: TDP1 inh)
